Experimental data as given in PubChem BioAssay (Tox21).
Inconclusive results are not listed. Calls of active or inactive are those of the source. Unless noted, the call rests on the fitted dose curve; in most records, active means well fitted curve in the direction sought with a large enough effect in the repeat runs; inconclusive means weak or mixed curves; inactive means no such curve, though single readings can be large; an effect the other way counts as inactive or inconclusive.

Experiments:
[1] = qHTS assay to identify small molecule agonists of the vitamin D receptor (VDR) signaling pathway - cell viability counter screen (AID 743224); conditions: VDR-bla HEK293T viability, CellTiter-Glo luminescence, 16 h; series mostly up to 62.6 µM; further: nearly all actives have a fitted effect of over 50% in size
How it was run: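 Here cell health was gauged by luminescent ATP detection (CellTiter-Glo, 30 min RT) in VDR-bla cells that had been incubated with test compounds for 16 h at 37C and 5% CO2.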

[2] = qHTS assay to identify small molecule antagonists of the vitamin D receptor (VDR) signaling pathway - cell viability counter screen (AID 743225); conditions: VDR-bla HEK293T viability, CellTiter-Glo luminescence, 16 h; series mostly up to 61 µM; further: nearly all actives have a fitted effect of over 50% in size
How it was run: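 VDR-UAS-bla HEK 293T cells were plated and incubated 4 h at 37C, then dosed with compound plus 3 nM (final) 1-alpha,25-dihydroxyvitamin D3 for 16 h. After the 2 h beta-lactamase read, viability in the same wells was read as CellTiter-Glo luminescence after 30 min at room temperature.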

[3] = qHTS assay to identify small molecule agonists of the NFkB signaling pathway (AID 1159509; active means well fitted curve in the direction sought with a large enough effect in the signal ratio in the repeat runs, not every such curve was filed as active; the % refers to the signal ratio); conditions: NFkB-bla ME-180 cells, beta-lactamase FRET ratio, 5 h; series mostly up to 61 µM
How it was run: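 NFkB-bla ME-180 cells with a beta-lactamase reporter under an NF-kB response element were plated overnight, treated with compounds in DMSO for 5 hr at 37 C, then loaded with FRET substrate for 1.5 hr at room temperature.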

[4] = qHTS assay to identify small molecule agonists of the NFkB signaling pathway - cell viability counter screen (AID 1159515; calls by dose curve; further: nearly all actives have a fitted effect of over 55% in size); conditions: NFkB-bla ME-180 viability, CellTiter-Glo luminescence, 5 h; series mostly up to 61 µM
How it was run: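 5 hr compound treatment of NFkB-bla ME-180 cells (2,000/well, seeded overnight beforehand), followed by reporter substrate for 1.5 hr. CellTiter-Glo added afterward; luminescence after 30 min RT.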

[5] = qHTS assay to identify small molecule agonists of the endoplasmic reticulum stress response signaling pathway (AID 1159516; active means well fitted activation curve with a large enough effect in the signal ratio in the repeat runs, not every such curve was filed as active; the % refers to the signal ratio); conditions: ESRE-bla HeLa, ER stress beta-lactamase reporter, 5 h; series mostly up to 61 µM
How it was run: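 Reporter HeLa cells (ESRE-beta-lactamase) underwent 5 hr compound incubation at 37 C and 5% CO2 in quantitative HTS format. Detection followed 2 hr of FRET substrate loading at room temperature.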

[6] = qHTS assay to identify small molecule agonists of the endoplasmic reticulum stress response signaling pathway - cell viability counter screen (AID 1159517; calls by dose curve;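 further: HeLa cells carrying an ER stress response element beta-lactamase reporter; nearly all actives have a fitted effect of over 50% in size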); conditions: ESRE-bla HeLa viability, CellTiter-Glo luminescence, 5 h; series mostly up to 61 µM
How it was run: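 Cells, HeLa ESRE-bla; density, 1,500/well; dosing, 5 hr at 37 C, 5% CO2; readout, CellTiter-Glo luminescence after 30 min RT.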

[7] = qHTS assay to identify small molecule antagonists of the retinoid-related orphan receptor gamma (ROR-gamma) signaling pathway - cell viability counter screen (AID 1159520); conditions: Tet-on RORgamma CHO cells viability, ATP luminescence, 16 h; series mostly up to 92.4 µM; further: nearly all actives have a fitted effect of over 50% in size
How it was run: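 Cytotoxicity was read from cellular ATP (CellTiter-Glo luminescence) after 16 hr at 37 C with 1 uM doxycycline induction. The inducer was added 2 hr after compound transfer to Tet-on ROR gamma CHO cells.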

[8] = target: Nuclear receptor ROR-gamma (Homo sapiens) (UniProt P51449); test: qHTS assay to identify small molecule antagonists of the retinoid-related orphan receptor gamma (ROR-gamma) signaling pathway (AID 1159521); conditions: Tet-on RORgamma CHO cells, RORE-luciferase, 16 h; series mostly up to 92.4 µM
How it was run: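 Tet-on ROR-gamma CHO cells with ROR response element-luciferase reporter; compounds added 2 hr before 1 uM doxycycline induction, then 16 hr at 37 C. Antagonism scored as decreased ONE-Glo luminescence.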

[9] = qHTS assay to identify small molecule agonists of the AP-1 signaling pathway - cell viability counter screen (AID 1159525; calls by dose curve; further: nearly all actives have a fitted effect of over 55% in size); conditions: ME-180 AP-1-bla cells viability, ATP luminescence, 5 h; series mostly up to 76.8 µM
How it was run: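 Luminescent ATP readout (Cell Titer Glo, 30 min RT), normalised to DMSO and tetra n-octyl ammonium bromide controls. Cells were ME-180 AP-1-bla in 0.5% dialyzed FBS Opti-MEM, with a 5 h, 37 °C compound exposure.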

[10] = qHTS assay to identify small molecule agonists of the AP-1 signaling pathway (AID 1159526; calls by dose curve); conditions: ME-180 (cervical carcinoma) AP-1-bla reporter, beta-lactamase FRET ratio, 5 h; series mostly up to 76.8 µM
[11] = target: Retinoic acid receptor RXR-alpha (Homo sapiens) (UniProt P19793); test: qHTS assay to identify small molecule agonists of the RXR signaling pathway (AID 1159527; calls by dose curve; further: nearly all actives have a fitted effect of over 35% in size); conditions: HEK293T RXRa-UAS-bla, beta-lactamase ratio, 16 h; series mostly up to 76.8 µM
Retinoic acid receptor RXR-alpha (Homo sapiens), sequence (P19793 whole entry, looked up): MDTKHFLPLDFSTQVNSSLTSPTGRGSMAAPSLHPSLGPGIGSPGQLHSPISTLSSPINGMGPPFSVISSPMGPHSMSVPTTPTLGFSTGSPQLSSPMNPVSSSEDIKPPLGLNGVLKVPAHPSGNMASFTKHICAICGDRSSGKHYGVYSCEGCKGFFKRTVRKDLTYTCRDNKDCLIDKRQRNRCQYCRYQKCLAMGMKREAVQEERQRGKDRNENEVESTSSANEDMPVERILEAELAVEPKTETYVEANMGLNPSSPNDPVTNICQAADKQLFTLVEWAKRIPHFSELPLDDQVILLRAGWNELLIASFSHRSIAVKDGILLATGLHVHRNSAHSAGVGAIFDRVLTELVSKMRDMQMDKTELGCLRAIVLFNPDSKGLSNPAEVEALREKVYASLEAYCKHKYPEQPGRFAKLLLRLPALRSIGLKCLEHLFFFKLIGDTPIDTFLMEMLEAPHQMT
How it was run: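 GeneBLAzer RXR-alpha-UAS-bla HEK 293T cells in 2% charcoal-stripped FBS medium were exposed to compounds for 16 hr at 37 C in agonist mode. Beta-lactamase reporter read as 460/530 nm FRET ratio after 2 hr substrate loading.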

[12] = qHTS assay to identify small molecule agonists of the RXR signaling pathway - cell viability counter screen (AID 1159529); conditions: RXR-alpha-bla HEK293T viability, CellTiter-Glo, 16 h; series mostly up to 76.8 µM; further: nearly all actives have a fitted effect of over 50% in size
How it was run: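 RXR-alpha-UAS-bla HEK 293T cells in medium with 2% charcoal-stripped FBS were pre-incubated 5 hr, then compound-treated 16 hr at 37 C. Viability was read by CellTiter-Glo luminescence in the same wells as the beta-lactamase assay, with tetraoctyl ammonium bromide as positive control.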

[13] = qHTS assay to identify small molecule antagonists of the retinoid acid receptor (RAR) signaling pathway - cell viability counter screen (AID 1159551); conditions: C3RL4 cells viability, ATP luminescence (CellTiter-Glo), 6 h; series mostly up to 92.4 µM; further: nearly all actives have a fitted effect of over 35% in size
How it was run: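 Seed C3RL4 cells; next day add compound, then retinol to 1 uM final; incubate 6 h at 37 C; add CellTiter-Glo; read luminescence after 30 min at RT.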

[14] = qHTS assay to identify small molecule antagonists of the estrogen related receptor (ERR) signaling pathway from Tox21 library - cell viability counter screen (AID 1224834); conditions: ERR reporter cells viability, CellTiter-Fluor, 17.5 h; series mostly up to 92.4 µM; further: nearly all actives have a fitted effect of over 30% in size
How it was run: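 CellTiter-Fluor fluorescence measured; ERR cells; 17.5 h compound incubation at 37 C; 30 min reagent step.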

[15] = qHTS assay to identify small molecule antagonists of the estrogen related receptor (ERR) signaling pathway - cell viability counter screen (AID 1224818); conditions: ERR reporter cell line viability counter screen; series mostly up to 46.1 µM;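 further: viability measured after 17.5 h of compound exposure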
How it was run: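 In the same ERR cell assay, compound-treated wells (17.5 h, 37 C) were multiplexed with a fluorogenic viability reagent, CellTiter-Fluor, read after 30 min to flag cytotoxic substances.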

[16] = qHTS assay to identify small molecule antagonists of the retinoic acid receptor (RAR) signaling pathway (AID 1159552; further: nearly all actives have a fitted effect of over 50% in size); conditions: C3RL4 RARE luciferase reporter, retinol-stimulated, 6 h; series mostly up to 92.4 µM
How it was run: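 Retinol signaling pathway inhibitors screened in C3RL4 RARE-luciferase reporter cells seeded overnight at 37 C, then compounds added with 1 uM (final) retinol as pathway substrate. After 6 hr at 37 C, luciferase luminescence read after 30 min at room temperature.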

[17] = qHTS assay to identify small molecule agonists of the retinoic acid receptor (RAR) signaling pathway (AID 1159553); conditions: C3RL4 RARE luciferase reporter, agonist, 6 h; series mostly up to 73.3 µM
How it was run: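 Activation of retinol signaling was monitored via a RARE luciferase reporter in C3RL4 cells. After 6 hr compound treatment at 37 C, detection reagent was added for 30 min at room temperature before luminescence reading.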

[18] = system: estrogen-related receptor alpha (ERRalpha) with PGC-1alpha coactivator, human; test: qHTS assay to identify small molecule antagonists of the estrogen related receptor signaling pathway with the pleiotropic PPARgamma coactivator (PGC) (AID 1224821; calls by dose curve); conditions: ERR/PGC reporter cell line, luciferase, antagonist mode; series mostly up to 46.1 µM
How it was run: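 Cells engineered for PGC/ERR signalling (line from NTP) were plated 6 h at 37 C/5% CO2, then exposed to DMSO-dissolved compound for 18 h at 37 C. Luciferase activity was read by One-Glo luminescence after 30 min at room temperature.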

[19] = qHTS assay to identify small molecule agonists of the estrogen related receptor signaling pathway with the pleiotropic PPARgamma coactivator (PGC) (AID 1224823); conditions: ERR/PGC reporter cell line, luciferase agonist mode; series mostly up to 46.1 µM
How it was run: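 PGC/ERR reporter cells were seeded, rested 6 h at 37 C/5% CO2, then exposed to compounds in DMSO by pin transfer for 18 h at 37 C. Luciferase activity was read as luminescence after One-Glo reagent and 30 min at room temperature.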

Measured: Potency

Cc1cccc(OCC(O)CNC(C)(C)C)c1C (stereo not given)
not listed: [15] | [16] | [17] | [18] | [19]
inactive: all other assays above

COC(=O)CCc1ccc(OCC(O)CNC(C)C)cc1 (stereo not given)
not listed: [15] | [16] | [17] | [18] | [19]
inactive: all other assays above

CN(C)C(=O)CNC(=O)Cc1ccccc1
not listed: [15] | [16] | [17] | [18] | [19]
inactive: all other assays above

O=C(O)Cc1cn(-c2ccccc2)nc1-c1ccc(Cl)cc1
not listed: [15] | [16] | [17] | [18] | [19]
inactive: all other assays above

CCN1CCc2nc(N)oc2CC1
not listed: [11] | [16] | [17] | [18] | [19]
inactive: all other assays above

CC(=O)NCCCCCC(=O)O
not listed: [11] | [15] | [16] | [17] | [18] | [19]
inactive: all other assays above

O=C1c2ccccc2C(=O)c2cc(S(=O)(=O)O)ccc21
not listed: [9] | [14] | [15] | [18] | [19]
inactive: all other assays above

CC(=O)Nc1ccc(S(=O)(=O)Cl)cc1
not listed: [9] | [15] | [16] | [17] | [18] | [19]
inactive: all other assays above

O=C(NCCN1CCOCC1)c1ccc(Cl)cc1
not listed: [11] | [16] | [17]
inactive: all other assays above

N#Cc1ccc(C(=O)O)cc1
not listed: [9] | [15] | [16] | [17] | [18] | [19]
inactive: all other assays above

C=Cc1ccccn1
not listed: [9] | [14] | [15] | [16] | [18] | [19]
inactive: all other assays above

C=C1CC/C=C(\C)CC[C@@H]2[C@@H]1CC2(C)C
not listed: [11] | [15] | [16] | [17] | [18] | [19]
inactive: all other assays above
